Rows were chosen to be rich in hits. Some 3.2% of all compounds tested hit in one or more screens of this group.
Sm TGR inh – blocks Schistosoma mansoni thioredoxin glutathione reductase; Q962Y6; purified TGR, DTNB reduction, TNB absorbance 405 nm; Potency, µM (highest dose often 114 µM), for the others: at the top dose activity change, negative = inhibition, hits mostly inhibitors; actives 3% (n = 360,000); AID 485364; also: nearly all actives have a fitted effect of over 60% in size
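Kinetic colorimetric format: TGR-catalysed, NADPH-driven DTNB reduction monitored via TNB absorbance. Enzyme dispensed at 20 nM; compound exposure 15 min at room temperature before reaction start.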
Tb PYK inh – inhibitors of Trypanosoma brucei pyruvate kinase; Q57TT1; TbPYK enzyme, Kinase-Glo Plus ATP luminescence, 45 min; Potency, µM (doses to about 76.8 µM), for inactives: at the highest dose activity, negative = inhibition, most hits filed as inhibitors; actives 0.12% (n = 410,000); also: nearly all actives have a fitted effect of over 50% in size
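Assay buffer: 50 mM TEA pH 7.2, 100 mM KCl, 10 mM MgCl2, 0.05% BSA, 0.01% Tween-20. Pyruvate kinase from T. brucei plus substrate met compound, then ADP (130 uM final). Luminescence was read post 45 min RT.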
AMA1-RON2 inh – inhibitors of Plasmodium falciparum AMA1-RON2 interaction. AlphaScreen AMA1-biotinylated RON2 peptide binding. Potency, µM (highest dose often 58.2 µM), without a hit: at the top dose activity change, negative = inhibition, actives largely listed as inhibitors. actives 0.2% (n = 360,000);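 also: 0% = vehicle wells and -100% = peptide control; nearly all actives have a fitted effect of over 45% in size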
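AMA1 (3D7) with his tag at 25 nM final met compounds first, then biotinylated RON2 peptide at 25 nM; detection used donor plus acceptor beads, 10 µg/mL apiece, read by AlphaScreen after 30 min at room temperature.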
RE007 growth inh – less growth of the S. pombe RE007 Vpr strain. S. pombe RE007 Vpr strain, BacTiter-Glo ATP luminescence, 24 h. Potency, µM (doses to about 92.2 µM), without a hit: at the top dose activity change, negative = less growth, most hits filed as inhibitors. actives 0.21% (n = 360,000); active = well fitted falling curve with a large enough effect; inconclusive = small, poorly fitted or top-dose-only effect; inactive = no such curve, though single readings can be large or run the other way; also: nearly all actives have a fitted effect of over 50% in size
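Fission yeast RE007 carrying one integrated HIV-1 vpr copy, seeded at OD 0.01 in PMG+AL medium with 23 nL pinned compound. Grown 24 h at 30 degrees; viability read by BacTiter-Glo luminescence after 5 min.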
LmPK inhibitor – LmPK (Leishmania mexicana) enzyme inhibition. actives 0.37% (n = 290,000). purified LmPK, Kinase-Glo ATP luminescence, 1 h. Potency, µM (highest dose often 57.5 µM), inactives show at the highest dose activity change, negative = inhibition, usual class: inhibitors
Target sequence (Q27686 whole entry, looked up): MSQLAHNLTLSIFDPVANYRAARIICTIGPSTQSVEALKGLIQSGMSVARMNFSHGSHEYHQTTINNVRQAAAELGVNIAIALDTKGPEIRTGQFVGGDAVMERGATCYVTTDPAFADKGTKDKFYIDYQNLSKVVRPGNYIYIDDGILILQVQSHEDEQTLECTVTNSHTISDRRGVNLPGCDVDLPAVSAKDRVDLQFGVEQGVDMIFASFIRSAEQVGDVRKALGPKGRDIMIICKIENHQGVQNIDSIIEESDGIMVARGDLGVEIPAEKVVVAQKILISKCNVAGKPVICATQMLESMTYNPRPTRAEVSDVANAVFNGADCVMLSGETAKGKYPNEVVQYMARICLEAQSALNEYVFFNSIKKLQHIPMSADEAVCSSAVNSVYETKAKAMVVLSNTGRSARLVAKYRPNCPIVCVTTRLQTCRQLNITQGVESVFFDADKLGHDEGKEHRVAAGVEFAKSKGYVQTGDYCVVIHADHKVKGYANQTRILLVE
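Purified LmPK (0.1 nM) converted ADP (0.1 mM) to ATP with PEP (0.5 mM) in imidazole buffer pH 7.2 with KCl and MgCl2, 1 h at room temperature. ATP was read by Kinase-Glo luminescence; data normalized to uninhibited and no-enzyme controls.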
* hit, by the source's call; [ ] = remark or other dose. Unless noted, calls follow the shape of the dose curve; as a rule, active = well fitted curve in the direction sought with a large enough effect; inconclusive = small, poorly fitted or top-dose-only effect, or another doubt; inactive = no such curve, though single readings can be large; an effect the other way counts as inactive or inconclusive. Unless noted, % is scaled to controls: 0 for no effect and ±100 for the full control effect; potency is read from the fitted curve at half-maximal effect.

What do the screens show for `O=c1c(CO)cc(CO)cc(CO)c1O`?
Sm TGR inh: 0.0%; Tb PYK inh: 1.0%; AMA1-RON2 inh: 22.4µM*; RE007 growth inh: 19.5%; LmPK inhibitor: 4.9%

What do the screens show for `CCCCC(CC(O)COCCC)c1n[nH]c(=S)n1-c1ccccc1` (centres undefined)?
Sm TGR inh: 0.0%; Tb PYK inh: 11.2µM*; AMA1-RON2 inh: 13.0%; RE007 growth inh: 24.4%; LmPK inhibitor: inconclusive

What do the screens show for `CCOc1ccc(C(=O)OCC(=O)NCc2ccco2)cc1OCC`?
Sm TGR inh: 44.7µM*; Tb PYK inh: -6.3%; AMA1-RON2 inh: -2.8%; RE007 growth inh: 13.7%; LmPK inhibitor: -0.8%

How did Cc1cc(C)c(OCCOCCn2c(-c3ccc(Cl)cc3)nc3ccccc3c2=O)c(C)c1 do in these assays?
Sm TGR inh: 7.4%; Tb PYK inh: -2.5%

How did Cc1cc(-c2n[nH]c(=S)n2/N=C/c2ccc(C)o2)n[nH]1 do in these assays?
Sm TGR inh: -14.6%; Tb PYK inh: inconclusive; AMA1-RON2 inh: 23.8%; RE007 growth inh: -19.4%; LmPK inhibitor: 6.8%

Results for CSCCC(NC(=O)c1ccccc1)C(=O)OCC(=O)Nc1ccc(C)c(Cl)c1 (centres undefined) ?
Sm TGR inh: -0.1%; Tb PYK inh: -14.2%; AMA1-RON2 inh: -13.3%; RE007 growth inh: -9.4%; LmPK inhibitor: 4.9%

How did Fc1ccc(NC(=S)Nc2cccc3cnccc23)cc1 do in these assays?
Sm TGR inh: 44.7µM*; Tb PYK inh: -15.3%; AMA1-RON2 inh: 3.8%; RE007 growth inh: -22.7%; LmPK inhibitor: 3.2%

Results for COc1ccc([C@]23Cc4cc(C#N)ccc4C(O2)c2c(c4ccc(OC)cc4oc2=O)O3)cc1 ?
Sm TGR inh: inconclusive; LmPK inhibitor: -7.0%[11.5 µM]

What do the screens show for `Cc1ccc(/C=C/C(=O)OCC(=O)NCCN2C(=O)CSC2=O)o1`?
Sm TGR inh: 25.1µM*; Tb PYK inh: 3.9%; AMA1-RON2 inh: -2.3%; RE007 growth inh: 1.5%; LmPK inhibitor: 8.7%

What do the screens show for `O=c1cc(CO)occ1OCc1cccc(C(F)(F)F)c1`?
Sm TGR inh: 1.0%; AMA1-RON2 inh: 5.9%; RE007 growth inh: -21.4%[3.69 µM]; LmPK inhibitor: -0.5%

What do the screens show for `COc1ccc(C2=NO[C@@H]3C(=O)N(C4CCCCC4)C(=O)[C@H]23)cc1OC`?
Sm TGR inh: -5.5%; Tb PYK inh: 4.5%; AMA1-RON2 inh: 0.0%; RE007 growth inh: -0.2%; LmPK inhibitor: 11.3%

Results for Cc1cc(C(=O)O)ccc1N/C=C1\CCCC(C)C1=O (centres undefined) ?
Sm TGR inh: 1.0%; Tb PYK inh: -6.6%; AMA1-RON2 inh: -6.6%; RE007 growth inh: -8.0%; LmPK inhibitor: 0.4%

Results for CCOc1ccc(-c2nc3c(c(CC)nn3-c3ccccc3)c3cc(OC)c(OC)cc23)cc1 ?
Sm TGR inh: 3.7%; Tb PYK inh: 0.6%

How did Cc1ccc(-n2c(SCC(=O)NCc3ccco3)nc3nc4c(cc3c2=O)COC(C)(C)C4)cc1 do in these assays?
Sm TGR inh: 22.4µM*; Tb PYK inh: -9.5%; AMA1-RON2 inh: 0.9%; RE007 growth inh: 2.9%; LmPK inhibitor: 3.1%

Results for O=C(NC(=S)NCc1ccccc1)c1ccc2c(c1)OCO2 ?
Sm TGR inh: 39.8µM*; Tb PYK inh: -2.8%; AMA1-RON2 inh: 23.0%; RE007 growth inh: -20.4%; LmPK inhibitor: -1.5%

What do the screens show for `Cc1ccc(NCCC(=O)c2cccc([N+](=O)[O-])c2)c(C)c1`?
Sm TGR inh: 0.501µM*; Tb PYK inh: -6.1%; AMA1-RON2 inh: inconclusive; RE007 growth inh: 5.62µM*; LmPK inhibitor: 0.2%

Results for CSc1nnc(NC(=O)c2nc(S(=O)(=O)Cc3ccccc3)ncc2Cl)s1 ?
Sm TGR inh: 12.6µM*; Tb PYK inh: -8.5%; AMA1-RON2 inh: 69.5%; RE007 growth inh: -6.6%; LmPK inhibitor: -0.3%

What do the screens show for `CCOc1cc(C2c3c(-c4ccccc4)n[nH]c3C(=O)N2c2ccc(C(=O)O)cc2)ccc1O` (centres undefined)?
Sm TGR inh: 25.1µM*; Tb PYK inh: -3.9%; AMA1-RON2 inh: -8.6%; RE007 growth inh: 23.3%; LmPK inhibitor: 4.5%

Results for O=C(NN=C1CCCC1)c1n[nH]c2c1CCCC2 ?
Tb PYK inh: -10.9%; AMA1-RON2 inh: 66.7%; RE007 growth inh: -14.3%; LmPK inhibitor: 28.2µM*

What do the screens show for `CCCc1nnc(NC(=O)c2nc(S(=O)(=O)Cc3ccc(C)cc3)ncc2Cl)s1`?
Sm TGR inh: 25.1µM*; Tb PYK inh: -20.4%; AMA1-RON2 inh: 35.8%; RE007 growth inh: -11.8%; LmPK inhibitor: -12.6%

Results for CC(C)C(NS(=O)(=O)c1ccc2c(c1)oc(=O)n2C)C(=O)N1CCN(c2cccc(Cl)c2)CC1 (centres undefined) ?
Sm TGR inh: -4.2%; Tb PYK inh: -2.8%

How did Cc1ccc(NC2=C(Cl)C(=O)c3ccccc3C2=O)cc1 do in these assays?
Sm TGR inh: 3.55µM*; Tb PYK inh: -5.7%; AMA1-RON2 inh: -23.3%; RE007 growth inh: -2.1%; LmPK inhibitor: -10.6%

Results for CC1=CC(=O)C(C(C)C)=C/C1=N\OC(=O)c1cccc2nc(C)oc12 ?
Sm TGR inh: -12.3%; Tb PYK inh: 7.7%; AMA1-RON2 inh: -8.7%; RE007 growth inh: -15.1%; LmPK inhibitor: -3.4%

Results for CC(=O)Nc1c2c(nn1-c1ccccc1)CS(=O)C2 (centres undefined) ?
Sm TGR inh: -21.8%; Tb PYK inh: -15.8%; AMA1-RON2 inh: 8.6%; RE007 growth inh: -7.0%; LmPK inhibitor: 3.6%

Results for CCCCc1ccc(-n2nc3ccc(NC(=O)c4cc5ccccc5o4)cc3n2)cc1 ?
Sm TGR inh: 4.1%; Tb PYK inh: 3.2%

Results for Cc1nc(NC(=O)c2ccccc2)sc1Cc1ccc2c(c1)OCO2 ?
Sm TGR inh: -7.9%; Tb PYK inh: -2.2%; AMA1-RON2 inh: inconclusive; RE007 growth inh: -6.2%; LmPK inhibitor: 0.0%

Results for O=C(O[C@H]1CN2CCC1CC2)N1CCc2ccccc2[C@@H]1c1ccccc1 ?
Tb PYK inh: 5.6%

Results for O=C(CCCCn1c(=O)c2ccccc2n(CC(=O)NC2CCCC2)c1=O)NC1CCCC1 ?
Sm TGR inh: -19.6%; Tb PYK inh: 0.1%; AMA1-RON2 inh: -3.9%; RE007 growth inh: 3.3%; LmPK inhibitor: -3.6%

Results for Cc1cc(C)c2oc(-c3cccc(NC(=O)c4ccco4)c3)nc2c1 ?
Sm TGR inh: -11.4%; Tb PYK inh: -16.9%

What do the screens show for `O=C(NN1C(=O)/C(=C/C=C/c2ccco2)SC1=S)c1ccncc1`?
Sm TGR inh: 3.16µM*; Tb PYK inh: -23.5%; AMA1-RON2 inh: 5.62µM*; RE007 growth inh: 7.2%; LmPK inhibitor: -8.6%

What do the screens show for `S=C(Nc1cccnc1)Nc1cccc2cnccc12`?
Sm TGR inh: 44.7µM*; Tb PYK inh: 1.3%; AMA1-RON2 inh: -19.7%; RE007 growth inh: -17.6%; LmPK inhibitor: 1.0%

What do the screens show for `CCN(C(=O)COC(=O)c1cc(-c2ccc(C)o2)nc2ccccc12)C1CCS(=O)(=O)C1` (centres undefined)?
Sm TGR inh: 25.1µM*; Tb PYK inh: -17.5%; AMA1-RON2 inh: 8.7%; RE007 growth inh: 8.0%; LmPK inhibitor: -21.3%

Screens: PubChem, National Center for Advancing Translational Sciences (NCATS)
